We go through eight molecules from PubChem BioAssay (NCI).

Compounds without any hit were thinned out: in the full panel of roughly 83,000, 20% have a hit.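 48-hour exposure, single concentration, 96-well plates; percent growth endpoint where 0 means no net growth. Active: below 10.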 Unmarked numbers belong to inactive results. Activity calls are given as the source filed them.

Common to all, as to experiment: NCI-60 one-dose screen, 48 h (100 = growth as untreated, 0 = no growth, -100 = all killed)
Holding throughout (conditions): 10 µM unless noted

For assay [1], the system named is NCI-H23 lung.
In assay [2] the test system is NCI-H226 lung.
Assay [3] has as its system NCI-H322M lung.
Assay [4] relates to HOP-62 NSCLC.
The subject of assay [5] is NCI-H460 lung.
In assay [6] the test system is HOP-92 NSCLC.
Assay [7] relates to A549/ATCC NSCLC.
Assay [8] concerns 786-0 renal.
The test system of assay [9] is COLO 205 colon.
Assay [10] concerns DU-145 prostate.
Assay [11] relates to K-562 leukemia.
Assay [12] concerns MALME-3M melanoma.
Assay [13] concerns MDA-MB-231 breast.
Assay [14] relates to RXF 393 renal.
The test system of assay [15] is SF-268 CNS.
Assay [16] has as its system SF-295 CNS.
In assay [17] the test system is SF-539 CNS.
Assay [18] deals with UACC-257 melanoma.
Assay [19] has as its system M14 melanoma.

Regarding `OC(c1cc(-c2cccc(Cl)c2)nc2ccccc12)C1CCCCN1` (configuration not stated), the growth in assay [1] was 3.63% (active); in assay [2], 31.2%; in assay [3], -12.3% (active); in [4], -67.3% (active); in assay [5], -47% (active); in assay [6], -17.6% (active). The growth was -90.4% (active) in assay [7]; -82.6% (active) in assay [8]; -85.7% (active) in assay [9]; -33.8% (active) in [10]; -47.2% (active) in assay [11]; -69.6% (active) in [12]. Besides, the growth in [13] is -6.36% (active); in assay [14], -46.4% (active); in assay [15] it was 21.4%; in assay [16] it was -47.5% (active); in assay [17], -52.9% (active); in assay [18], -91.9% (active). In addition, the growth in assay [19] is -81.5% (active).
Regarding `COc1cc(/C=C\C(C)=N\Nc2ccccc2)ccc1O`, the growth is 91.2% in [1]; 109% in [2]; 128% in [3]; 67.5% in [4]; 111% in assay [5]; 100% in assay [6]. Besides, the growth in assay [7] was 80.7%; in [8], 97.4%; in [9] it was 111%; in assay [10], 102%; in assay [11] it was 56.1%; in [12], 127%. Moreover, the growth in assay [13] was 76.8%; in assay [14], 108%; in assay [15], 76.4%; in [16], 85.5%; in assay [17], 88.1%; in assay [18], 79.2%. In addition, the growth in assay [19] is 97.5%.
Consider `C/C(=C\CCc1ccoc1)CC/C=C(\C)CCCNc1ccc(F)cc1`, for which the growth is 100% in assay [1]; 88.5% in [2]; 85.4% in [3]; 93.6% in assay [4]; 92.7% in assay [5]; 96.3% in [6]. Further, the growth in [7] was 80.4%; in [8], 95.1%; in assay [9], 98.1%; in assay [10], 101%; in assay [11], 68.6%; in assay [12], 88.2%. For the same molecule, the growth in assay [13] is 72.9%; in assay [14], 101%; in [15], 90.1%; in assay [16], 102%; in assay [17], 89.6%; in [18] it was 99.7%. In assay [19], the growth was 103%.
For `O=C(NCCNC(=O)Oc1cccc2ccccc12)Oc1cccc2ccccc12`, the growth in assay [1] is 91.2%; in assay [2] it was 79%; in assay [3], 99.1%; in assay [4] it was 84.7%; in [5] it was 106%; in assay [6] it was 79.8%. Further, the growth in [7] is 93.4%; in assay [8] it was 106%; in [9] it was 94.7%; in assay [10], 112%; in assay [11], 102%; in [12] it was 141%. Further, the growth in [13] is 68.8%; in [14], 104%; in [15], 83.9%; in [16], 111%; in [17] it was 101%; in [18], 88.3%. Further, the growth in assay [19] is 107%.
For `COc1ccc(Oc2ccccc2NC(=O)CNC(=O)c2cccc3ccccc23)cc1`, the growth in assay [1] is 36.7% [5 µM]; in assay [2] it was 61.4% [5 µM]; in assay [3], 45.5% [5 µM]; in assay [4], 31.5% [5 µM]; in assay [5], 11.9% [5 µM]; in assay [6], 52.1% [5 µM]. In addition, the growth in assay [7] was 20.8% [5 µM]; in [8], 30.1% [5 µM]; in assay [9] it was -20% [5 µM] (active); in [10], 17.5% [5 µM]; in assay [11], 8.48% [5 µM] (active); in assay [12] it was 72.9% [5 µM]. Also, the growth in [13] is 29.4% [5 µM]; in [14] it was 10.3% [5 µM]; in assay [15], 44.1% [5 µM]; in assay [16], 13.2% [5 µM]; in [17] it was -21.5% [5 µM] (active); in [18], 48.6% [5 µM]. Besides, in [19], the growth is 12.6% [5 µM].
As to `NC(=O)NC1(C(=O)O)CCCC1`, the growth in [1] is 105%; in assay [2], 111%; in assay [3], 115%; in assay [4], 110%; in assay [5] it was 112%; in assay [6] it was 121%. Moreover, the growth in assay [7] was 101%; in [8], 107%; in [9], 107%; in assay [10] it was 118%; in [11] it was 99.9%; in assay [12], 114%. Moreover, the growth in assay [13] is 109%; in [14], 125%; in assay [15], 106%; in assay [16], 116%; in assay [17], 102%; in assay [18], 101%. In addition, the growth in assay [19] is 113%.
With `CC(=O)[C@H]1CC[C@H]2[C@@H]3C[C@H](C)C4=CC(=O)CC[C@]4(C)[C@H]3C(=O)C[C@]12C`, the growth is 102% in [1]; 104% in assay [2]; 117% in [3]; 99.1% in assay [4]; 107% in assay [5]; 85.3% in assay [6]. The growth in [7] was 98.7%; in assay [8] it was 112%; in [9], 94.3%; in assay [10], 112%; in assay [11] it was 106%; in [12], 109%. For the same molecule, the growth in assay [13] is 108%; in assay [14], 103%; in assay [15], 96.6%; in [16], 120%; in [17] it was 98.5%; in assay [18] it was 102%. Further, in assay [19], the growth is 101%.
As to `O=C(CNC(=O)c1cccc2ccccc12)Nc1ccccc1Oc1ccc(O)cc1`, the growth in assay [1] was 37.2% [5 µM]; in [2], 62.7% [5 µM]; in assay [3] it was 41.3% [5 µM]; in assay [4] it was 35.7% [5 µM]; in [5] it was 14.5% [5 µM]; in assay [6], 77.5% [5 µM]. Also, the growth in assay [7] is 27.4% [5 µM]; in assay [8], 29.3% [5 µM]; in [9] it was 5.7% [5 µM] (active); in [10] it was 19.5% [5 µM]; in assay [11] it was 9.54% [5 µM] (active); in assay [12] it was 57.9% [5 µM]. Besides, the growth is 47.7% [5 µM] in [13]; -2.89% [5 µM] (active) in assay [14]; 51.7% [5 µM] in assay [15]; 6.5% [5 µM] (active) in [16]; -11% [5 µM] (active) in [17]; 76.7% [5 µM] in assay [18]. Also, the growth in assay [19] was 9.58% [5 µM] (active).
